Results filed as inconclusive are left out. Activity calls are given as the source filed them. Unless noted, calls come from the whole dose curve; as a rule, active = well fitted curve in either direction with a large enough effect (not every such curve was filed as active); inconclusive = small, poorly fitted or top-dose-only effect, or another doubt; inactive = flat fitted curve, though single readings scatter.
Tests used:
[1] = tested on: HIV-1 nucleocapsid protein NCp7 (binding to TG oligonucleotide); test: HIV Nucleocapsid (AID 346; call rule not given here;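 note: potency is the fitted concentration of half-maximal effect; potency is for inhibitors that block NC binding and lower polarization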); conditions: HIV-1 NC / fluorescein-TGTGTGTG probe, fluorescence polarization
How it was run: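 10 nM TG4xF probe with 100 nM nucleocapsid protein in high-salt Hepes pH 7.5 (250mM NaCl) containing 1uM ZnCl2 and reducing agents. Compound inhibition of binding was read as fluorescein polarization after 1 hr at room temperature.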

[2] = AP1 Signaling Pathway (AID 357); conditions: ME-180 AP-1-bla reporter, EGF-induced, beta-lactamase ratio, 5 h; series mostly up to 17.2 µM; note: % is set by controls: 0 for no effect and ±100 for the full control effect
How it was run: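 ME-180 cells with beta-lactamase reporter under AP-1 response element, stimulated with EC50 EGF; compounds tested in titration series, 5 h at 37 °C. CCF4 substrate added 2.5 h at room temperature; 460/530 nm emission ratio gave %activity and AC50.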

[3] = Stat Signaling Pathway (AID 446); conditions: ME-180 SIE beta-lactamase reporter, IL-6 stimulated, 5 h; series mostly up to 17.2 µM;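 note: ME-180 cervical cancer cells given 40 pM IL-6 alongside compound; SIE-controlled beta-lactamase reporter measured as 460/530 nm FRET emission ratio; % is set by controls: 0 for no effect and ±100 for the full control effect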
How it was run: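 Screening format detects activators and inhibitors alike: ME-180 SIE-bla cells stimulated at 40 pM IL-6 for 5 hrs with compound, then dual-emission beta-lactamase read at 405 nm excitation.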

[4] = target: Mitogen-activated protein kinase 10 (Mus musculus) (UniProt Q61831); test: JNK3 AlphaScreen Assay (AID 530); conditions: JNK3 lysate, c-Jun phosphorylation; series mostly up to 57.1 µM;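 note: kinase came from lysate of stimulated human HepG2 cells; signal reports phosphorylation of biotinylated GST-cJun 1-79 at Ser73 with 10 µM ATP; % is set by controls: 0 for no effect and ±100 for the full control effect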
How it was run: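 Pre-activated (IL-1β/TNFα) JNK3 in HepG2 lysates phosphorylates biotin-GST-cJun(1-79), 10 uM ATP; anti-phospho-cJun(Ser73) AlphaScreen read at room temperature, pH 7.6 Tris buffer. Compounds pre-incubated 15 min as titrations.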

[5] = target: 3',5'-cyclic-AMP phosphodiesterase 4B (Homo sapiens) (UniProt Q07343); test: qHTS Assay for Inhibitors of PDE-IV (AID 607; active = well fitted activation curve with a large enough effect in the main read-out, with a control signal flat, not every such curve was filed as active; note: % of control where 0% means no effect); conditions: HEK293 ACTOne CNG channel cells, membrane potential fluorescence; series mostly up to 22.9 µM
3',5'-cyclic-AMP phosphodiesterase 4B (Homo sapiens), sequence (Q07343 whole entry, looked up): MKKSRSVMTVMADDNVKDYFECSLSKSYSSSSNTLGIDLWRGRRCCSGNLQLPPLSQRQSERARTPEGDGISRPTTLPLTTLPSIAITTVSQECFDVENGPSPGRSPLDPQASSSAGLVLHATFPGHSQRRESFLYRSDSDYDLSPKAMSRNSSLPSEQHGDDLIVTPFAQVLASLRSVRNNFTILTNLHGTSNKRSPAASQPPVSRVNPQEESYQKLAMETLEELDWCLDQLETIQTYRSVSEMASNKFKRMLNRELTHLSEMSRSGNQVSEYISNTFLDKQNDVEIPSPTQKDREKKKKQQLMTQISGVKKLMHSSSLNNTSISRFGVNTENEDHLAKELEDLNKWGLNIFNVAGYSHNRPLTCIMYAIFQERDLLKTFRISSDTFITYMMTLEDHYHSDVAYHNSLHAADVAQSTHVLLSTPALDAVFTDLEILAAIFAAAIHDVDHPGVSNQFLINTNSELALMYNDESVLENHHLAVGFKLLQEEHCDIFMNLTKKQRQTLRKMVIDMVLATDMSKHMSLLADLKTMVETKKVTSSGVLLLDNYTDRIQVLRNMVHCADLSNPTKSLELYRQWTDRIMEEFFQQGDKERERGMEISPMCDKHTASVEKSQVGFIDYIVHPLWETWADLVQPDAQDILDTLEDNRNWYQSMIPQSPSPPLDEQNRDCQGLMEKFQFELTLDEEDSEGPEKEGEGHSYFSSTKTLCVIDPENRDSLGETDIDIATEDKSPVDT
How it was run: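 The readout is membrane depolarisation from a cAMP-sensing CNG channel, detected with a potential dye at ex 535/em 590. Cells were HEK293-derived (endogenous PDE-IV) at 1000 cells/well, titrated up to 22.9 uM final.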

[6] = qHTS Assay for Identification of Small Molecule Agonists for Hypoxia Response Element Signaling Pathway (AID 914; active = well fitted activation curve with a large enough effect in the signal ratio, with a control signal flat, not every such curve was filed as active; the % refers to the signal ratio; note: % of control where 0% means no effect); conditions: ME-180 (cervical carcinoma) HRE-bla reporter, beta-lactamase ratio, CoCl2, 17 h; activation: stronger effect = higher value
How it was run: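 Read-out: CCF4 FRET ratio of 460nm to 530nm emission (excitation 405nm) after 2.5 hours at room temperature, taken from HRE-bla ME-180 cells that had been exposed to compound and EC50 CoCl2 for 17 hours.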

[7] = qHTS Assay for Lipid Storage Modulators (AID 1519; calls by dose curve); conditions: Drosophila S3 cells, BODIPY lipid droplet/cell ratio, laser cytometry, cells loaded with oleic acid; for activity change, negative = inhibition: at 57.5 µM (top of the series)
How it was run: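 Cells seeded at 5,000 per well were treated with compounds over a concentration series and loaded with oleic acid (400 uM, as added). Lipid droplet fluorescence (488 nm excitation, 500-530 nm channel) was read by laser-scanning cytometry and normalized to 20 uM Triacsin C.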

[8] = Primary qHTS for small molecule stabilizers of the endoplasmic reticulum resident proteome: Secreted ER Calcium Modulated Protein (SERCaMP) assay (AID 1508630; active = well fitted curve in the direction sought with a large enough effect; an effect the other way counts as inactive or inconclusive; note: % is set by controls: 0 for no effect and ±100 for the full control effect); conditions: SH-SY5Y GLuc-SERCaMP (Gaussia luciferase released on ER calcium loss) secretion, thapsigargin, luminescence; series mostly up to 38.4 µM
How it was run: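 GLuc-SERCaMP-expressing SH-SY5Y cells, pretreated 16 h with compound, are challenged with thapsigargin to empty ER calcium stores; after 4 h, coelenterazine is added directly to the medium and luminescence is imaged.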

[9] = target: Lysosomal acid glucosylceramidase (Homo sapiens) (UniProt P04062); test: Glucocerebrosidase-p2 (AID 348; in the data active = potency below about 10 µM; note: potency is the fitted concentration of half-maximal effect); conditions: purified GBA, blue fluorogenic substrate, 40 min
Lysosomal acid glucosylceramidase (Homo sapiens), sequence (P04062 whole entry, looked up): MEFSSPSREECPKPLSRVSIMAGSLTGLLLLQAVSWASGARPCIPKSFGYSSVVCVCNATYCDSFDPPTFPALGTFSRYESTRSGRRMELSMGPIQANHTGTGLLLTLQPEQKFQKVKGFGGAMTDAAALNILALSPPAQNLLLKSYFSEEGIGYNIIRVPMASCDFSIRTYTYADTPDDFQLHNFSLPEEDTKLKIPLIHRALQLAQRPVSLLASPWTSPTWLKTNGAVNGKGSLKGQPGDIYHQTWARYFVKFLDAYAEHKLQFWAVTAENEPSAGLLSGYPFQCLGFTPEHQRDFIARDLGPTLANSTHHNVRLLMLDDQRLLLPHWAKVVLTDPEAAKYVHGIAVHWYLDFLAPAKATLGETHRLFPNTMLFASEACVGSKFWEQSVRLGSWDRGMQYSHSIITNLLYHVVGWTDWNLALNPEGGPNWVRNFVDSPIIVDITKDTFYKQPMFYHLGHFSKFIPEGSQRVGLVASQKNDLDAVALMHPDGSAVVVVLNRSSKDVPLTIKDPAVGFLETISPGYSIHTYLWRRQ
How it was run: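 Compounds titrated from 0.6 nM upwards against 0.2 nM enzyme in pH 5.9 citric acid/KH2PO4, taurocholate, tween-20; blue fluorogenic substrate 80 uM, 40 min room temperature, stopped and read Ex 365/Em 440 for AC50.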

[10] = target: Cytochrome P450 1A2 (Homo sapiens) (UniProt P05177); test: p450-cyp1a2 (AID 410; calls by dose curve; note: potency is the fitted concentration of half-maximal effect;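 for activity change, negative = inhibition: -100% = full effect of reference inhibitor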); conditions: recombinant CYP1A2, luciferin-ME demethylation, luminescence; series mostly up to 25.6 µM
Cytochrome P450 1A2 (Homo sapiens), sequence (P05177 whole entry, looked up): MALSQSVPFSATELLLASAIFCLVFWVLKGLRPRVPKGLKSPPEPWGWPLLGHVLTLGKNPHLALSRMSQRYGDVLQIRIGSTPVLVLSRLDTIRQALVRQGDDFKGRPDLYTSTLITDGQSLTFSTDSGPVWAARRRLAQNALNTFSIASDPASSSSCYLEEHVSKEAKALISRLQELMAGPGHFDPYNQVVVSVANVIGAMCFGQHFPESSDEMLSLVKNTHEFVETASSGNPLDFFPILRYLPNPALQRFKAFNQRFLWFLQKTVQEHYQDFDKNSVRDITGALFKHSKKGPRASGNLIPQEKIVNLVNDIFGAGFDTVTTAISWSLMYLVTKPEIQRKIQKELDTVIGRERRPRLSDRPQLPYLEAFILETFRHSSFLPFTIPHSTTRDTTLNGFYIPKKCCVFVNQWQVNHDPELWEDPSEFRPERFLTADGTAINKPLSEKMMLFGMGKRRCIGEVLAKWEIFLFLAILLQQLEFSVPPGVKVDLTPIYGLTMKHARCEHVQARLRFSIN
How it was run: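 20nM CYP1A2 with 100uM Luciferin-ME (at Km) in 100mM KPO4; compound preincubated 10 min, NADPH regeneration added, 60 min at room temperature. Luciferin quantified by luminescence after detection reagent; normalized to 57 uM furafylline.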

[11] = target: Glucocorticoid receptor (Homo sapiens) (UniProt P04150); test: GR-EFC Redistribution (AID 451; calls by dose curve; note: potency is the fitted concentration of half-maximal effect); conditions: CHO-K1 GR-EFC translocation, beta-gal luminescence, 2 h
Glucocorticoid receptor (Homo sapiens), sequence (P04150 whole entry, looked up, the tested form may be a part): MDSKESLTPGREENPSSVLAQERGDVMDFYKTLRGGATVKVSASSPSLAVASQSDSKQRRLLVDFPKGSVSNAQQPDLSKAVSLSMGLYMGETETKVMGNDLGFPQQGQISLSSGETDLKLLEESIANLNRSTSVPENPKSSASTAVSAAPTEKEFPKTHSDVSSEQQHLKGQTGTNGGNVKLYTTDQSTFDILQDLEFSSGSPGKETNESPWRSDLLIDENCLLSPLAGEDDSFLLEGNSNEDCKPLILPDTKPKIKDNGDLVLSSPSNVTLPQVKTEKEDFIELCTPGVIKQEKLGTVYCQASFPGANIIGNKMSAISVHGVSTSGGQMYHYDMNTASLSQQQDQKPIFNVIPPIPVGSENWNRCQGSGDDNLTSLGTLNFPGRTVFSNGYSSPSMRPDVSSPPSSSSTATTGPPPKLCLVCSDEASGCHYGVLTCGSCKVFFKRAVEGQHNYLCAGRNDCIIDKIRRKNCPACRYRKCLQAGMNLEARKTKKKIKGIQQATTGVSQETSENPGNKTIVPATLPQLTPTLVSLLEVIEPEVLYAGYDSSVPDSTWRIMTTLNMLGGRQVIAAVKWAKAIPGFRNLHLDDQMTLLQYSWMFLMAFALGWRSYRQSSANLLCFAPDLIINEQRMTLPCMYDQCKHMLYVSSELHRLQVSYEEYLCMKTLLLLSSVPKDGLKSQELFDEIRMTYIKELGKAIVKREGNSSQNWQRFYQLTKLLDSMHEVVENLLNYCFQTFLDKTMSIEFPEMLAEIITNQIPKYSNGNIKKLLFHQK
How it was run: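 CHO-K1 cells expressing nuclear EA and GR-ED fragments of b-gal; compounds titrated up to 46 uM final, 2 h at 37 C. GR nuclear translocation read as complemented b-gal luminescence after 1 h RT detection.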

[12] = target: Cytochrome P450 2C19 (Homo sapiens) (UniProt P33261); test: qHTS Assay for Inhibitors and Substrates of Cytochrome P450 2C19 (AID 899; active = well fitted curve in the direction sought with a large enough effect; an effect the other way counts as inactive or inconclusive; note: potency is the fitted concentration of half-maximal effect; nearly all actives have a fitted effect of over 60% in size); conditions: recombinant CYP2C19, luciferin-H EGE luminescence; series mostly up to 57.1 µM
How it was run: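 5 nM human CYP2C19 with 10uM Luciferin-H EGE (at KM) in 50mM KPO4, compound preincubated 10 min at 37C, then NADPH regeneration for 60 min at 37C. Luciferin read by luminescence after detection reagent; normalized to 57uM ketoconazole as full inhibition.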

[13] = NFAT Signaling Pathway (AID 444); conditions: Jurkat NFAT-bla M1, carbachol, beta-lactamase ratio, 5 h; at 7.69 µM (top of the series)
How it was run: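 Jurkat cells with NFAT-driven β-lactamase reporter and co-expressed M1 receptor, stimulated with carbachol (final 1 uM, ~EC50), compound titration, 5 h at 37 °C. CCF4 loaded 1 h at RT; 460/530 nm ratio gave %activity and AC50.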

[14] = target: Cytochrome P450 3A4 (Homo sapiens) (UniProt P08684); test: qHTS Assay for Activators of Cytochrome P450 3A4 (AID 885; active = well fitted curve in the direction sought with a large enough effect; an effect the other way counts as inactive or inconclusive; note: nearly all actives have a fitted effect of over 65% in size); conditions: recombinant CYP3A4, Luciferin-PPXE luminescence, 60 min; series mostly up to 57.1 µM
Cytochrome P450 3A4 (Homo sapiens), sequence (P08684 whole entry, looked up): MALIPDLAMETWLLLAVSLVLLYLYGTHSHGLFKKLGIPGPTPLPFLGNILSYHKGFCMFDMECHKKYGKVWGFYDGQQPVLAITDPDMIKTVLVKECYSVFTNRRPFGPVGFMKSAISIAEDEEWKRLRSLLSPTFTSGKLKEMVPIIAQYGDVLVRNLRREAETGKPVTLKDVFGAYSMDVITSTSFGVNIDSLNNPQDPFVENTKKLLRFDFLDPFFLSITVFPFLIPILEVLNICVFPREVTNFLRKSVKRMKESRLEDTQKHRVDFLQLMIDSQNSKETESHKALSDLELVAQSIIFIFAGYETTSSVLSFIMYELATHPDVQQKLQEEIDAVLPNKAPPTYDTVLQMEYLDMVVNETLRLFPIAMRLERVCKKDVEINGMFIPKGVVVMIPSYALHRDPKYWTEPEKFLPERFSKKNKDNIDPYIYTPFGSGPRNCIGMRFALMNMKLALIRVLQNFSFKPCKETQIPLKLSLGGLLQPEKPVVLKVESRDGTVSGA
How it was run: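 Steps: enzyme/substrate mix dispensed; compound added, 10 min RT; NADPH regeneration solution added, 60 min RT; luciferin detection buffer stops reaction; 20 min later luminescence measured.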

[15] = target: Glucocorticoid receptor (Homo sapiens) (UniProt P04150); test: GR-GFP Redistribution (AID 450;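 active = compounds whose dose series gives a full or clear partial fitted curve of increased nuclear translocation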; note: potency is the fitted concentration of half-maximal effect); conditions: U2OS GR-GFP nuclear translocation, laser cytometry, 2 h
[16] = target: Cytochrome P450 2C9 (Homo sapiens) (UniProt P11712); test: qHTS Assay for Inhibitors and Substrates of Cytochrome P450 2C9 (AID 883; active = well fitted curve in the direction sought with a large enough effect; an effect the other way counts as inactive or inconclusive; note: potency is the fitted concentration of half-maximal effect; nearly all actives have a fitted effect of over 60% in size); conditions: recombinant CYP2C9, luciferin-H luminescence, 60 min; series mostly up to 57.1 µM
How it was run: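 Human CYP2C9 (10nM) with Luciferin-H at 100uM (its KM) in 25mM KPO4; compound preincubated 10 min at 37C, then NADPH regeneration for 60 min at 37C. Luciferin read by luminescence after detection reagent; normalized to 57uM sulphaphenazole as full inhibition.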

[17] = target: Ubiquitin carboxyl-terminal hydrolase 1 (Homo sapiens) (UniProt O94782); test: Inhibitors of USP1/UAF1: Pilot qHTS (AID 504865; active = well fitted curve in the direction sought with a large enough effect; an effect the other way counts as inactive or inconclusive;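 note: rhodamine fluorescence freed from ubiquitin-rhodamine substrate followed over time; top concentration of the series differs between compounds; % is set by controls: 0 for no effect and ±100 for the full control effect; nearly all actives have a fitted effect of over 35% in size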); conditions: purified USP1/UAF1, Ub-rhodamine cleavage fluorescence; series mostly up to 114 µM
Ubiquitin carboxyl-terminal hydrolase 1 (Homo sapiens), sequence (O94782 whole entry, looked up): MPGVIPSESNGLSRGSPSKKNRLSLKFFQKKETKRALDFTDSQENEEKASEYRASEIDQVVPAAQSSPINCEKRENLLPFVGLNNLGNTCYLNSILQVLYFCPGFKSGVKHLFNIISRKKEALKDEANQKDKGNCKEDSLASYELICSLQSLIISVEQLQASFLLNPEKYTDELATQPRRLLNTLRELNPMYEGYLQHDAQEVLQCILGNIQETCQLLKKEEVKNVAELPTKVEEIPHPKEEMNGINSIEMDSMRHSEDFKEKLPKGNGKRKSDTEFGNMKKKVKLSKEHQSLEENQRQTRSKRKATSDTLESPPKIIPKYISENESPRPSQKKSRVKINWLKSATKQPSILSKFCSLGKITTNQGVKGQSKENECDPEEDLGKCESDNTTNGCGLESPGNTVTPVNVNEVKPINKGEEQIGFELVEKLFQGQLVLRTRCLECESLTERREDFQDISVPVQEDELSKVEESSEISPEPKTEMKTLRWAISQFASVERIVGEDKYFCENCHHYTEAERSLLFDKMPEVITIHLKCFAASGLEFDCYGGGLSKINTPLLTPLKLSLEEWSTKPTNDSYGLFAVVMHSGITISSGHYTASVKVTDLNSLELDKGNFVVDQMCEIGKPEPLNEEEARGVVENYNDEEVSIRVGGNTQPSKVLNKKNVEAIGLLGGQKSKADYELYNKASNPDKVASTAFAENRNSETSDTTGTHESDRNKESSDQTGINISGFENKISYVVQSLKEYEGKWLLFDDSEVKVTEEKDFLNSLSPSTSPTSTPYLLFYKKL
How it was run: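 Deubiquitinase activity followed as kinetic rhodamine fluorescence release from 150 nM Ub-Rho. 1 nM USP1/UAF1 with compound, after 15 min room-temperature preincubation, in HEPES pH 7.8 buffer containing TCEP, EDTA, BSA and Tween-20.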

[18] = target: DNA dC->dU-editing enzyme APOBEC-3G (Homo sapiens) (UniProt Q9HC16); test: qHTS for inhibitors of Vif-A3G interactions: Validation (AID 588379; active = well fitted curve in the direction sought with a large enough effect; an effect the other way counts as inactive or inconclusive; note: 0% is about no effect); conditions: Vif-A3G protein interaction assay; series mostly up to 46.1 µM
DNA dC->dU-editing enzyme APOBEC-3G (Homo sapiens), sequence (Q9HC16 whole entry, looked up): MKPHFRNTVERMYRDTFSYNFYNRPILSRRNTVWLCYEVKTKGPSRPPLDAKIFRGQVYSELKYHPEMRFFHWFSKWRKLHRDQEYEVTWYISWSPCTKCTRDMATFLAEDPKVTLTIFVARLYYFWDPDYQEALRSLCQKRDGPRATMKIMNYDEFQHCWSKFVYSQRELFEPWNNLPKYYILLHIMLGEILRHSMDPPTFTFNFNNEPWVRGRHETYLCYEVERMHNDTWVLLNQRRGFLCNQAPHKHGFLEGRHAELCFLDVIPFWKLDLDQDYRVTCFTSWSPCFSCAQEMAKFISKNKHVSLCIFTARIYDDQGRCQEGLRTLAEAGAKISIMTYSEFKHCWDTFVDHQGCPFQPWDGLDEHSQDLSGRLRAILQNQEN
How it was run: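 HeLa cells stably expressing Vif and A3G-eYFP, 700 cells/well, incubated overnight at 37 deg C, then exposed to compound overnight at 37 deg C. Inhibition of Vif-mediated degradation read as increased yellow fluorescence (Ex 488/Em 500-530) by laser-scanning cytometry.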

[19] = Primary qHTS to identify inhibitors of SARS-CoV-2 cell entry (AID 1645846; calls by dose curve; note: nearly all actives have a fitted effect of over 45% in size); conditions: SARS-CoV-2 pseudovirus cell entry assay, luminescence; activity change, negative = inhibition: at 57.1 µM (top of the series) unless noted
How it was run: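 Entry measured by luciferase signal 48 h after adding SARS-CoV-2-S pseudotyped MLV particles to HEK293-ACE2 cells preincubated 1 h with compounds. Normalisation: bald particles and spike particles.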

[20] = target: Glutathione peroxidase 1 (Homo sapiens) (UniProt P07203); test: Primary qHTS Assay for Inhibitors of Recombinant Selenoprotein Glutathione Peroxidase 1 (GPX1) (AID 1845191; active = well fitted curve in the direction sought with a large enough effect; an effect the other way counts as inactive or inconclusive; note: nearly all actives have a fitted effect of over 65% in size); conditions: recombinant GPX1, GR-coupled NADPH fluorescence, 15 min; series mostly up to 48.8 µM
Glutathione peroxidase 1 (Homo sapiens), sequence (P07203 whole entry, looked up): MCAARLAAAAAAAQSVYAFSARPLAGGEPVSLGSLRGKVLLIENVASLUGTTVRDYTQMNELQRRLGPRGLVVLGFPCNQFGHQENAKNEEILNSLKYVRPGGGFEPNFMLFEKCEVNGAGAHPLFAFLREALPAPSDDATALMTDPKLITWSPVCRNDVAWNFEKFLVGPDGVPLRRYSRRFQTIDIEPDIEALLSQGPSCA
How it was run: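 GR-coupled assay: compounds preincubated 30 min at room temperature with GPX1, then reaction started with CHP; final 10 nM GPX1, 1 mM GSH, 0.5 mM CHP, 0.5 mM NADPH, 100 nM GR, 0.01% BSA, pH 7.5 Tris buffer. NADPH fluorescence (340/450 nm) read at 0 and 15 min.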

[21] = target: Phospholipid hydroperoxide glutathione peroxidase GPX4 (Homo sapiens) (UniProt P36969); test: Primary qHTS Assay for Inhibitors of Recombinant Selenoprotein Glutathione Peroxidase 4 (GPX4) (AID 1845192; active = well fitted curve in the direction sought with a large enough effect; an effect the other way counts as inactive or inconclusive; note: % is set by controls: 0 for no effect and ±100 for the full control effect; nearly all actives have a fitted effect of over 65% in size); conditions: recombinant GPX4, GR-coupled NADPH fluorescence, 15 min; series mostly up to 50 µM
Phospholipid hydroperoxide glutathione peroxidase GPX4 (Homo sapiens), sequence (P36969 whole entry, looked up): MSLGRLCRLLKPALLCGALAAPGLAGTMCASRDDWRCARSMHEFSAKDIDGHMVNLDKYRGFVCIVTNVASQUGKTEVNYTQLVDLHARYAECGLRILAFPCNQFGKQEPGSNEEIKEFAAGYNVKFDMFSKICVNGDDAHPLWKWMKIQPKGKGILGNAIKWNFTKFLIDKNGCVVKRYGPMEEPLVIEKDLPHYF
How it was run: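 GR-coupled assay: recombinant GPX4 preincubated 30 min with compound at room temperature; final 200 nM GPX4, 1 mM GSH, 0.5 mM cumene hydroperoxide, 0.5 mM NADPH, 100 nM GR, 0.01% BSA, pH 7.5 Tris. NADPH fluorescence (340/450 nm) read at 0 and 15 min.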

[22] = qHTS drug screen for cell cycle checkpoint inhibitors in PARPi-resistant BRCA-mutant ovarian cancer cell lines. (AID 1963452; calls by dose curve); conditions: PEO1/OlaR viability, CellTiter-Glo luminescence, 96 h, stronger effect = lower value
How it was run: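 PEO1, PEO4 and PEO1/OlaR ovarian cancer cells, 600 per well, exposed 96 h at 37C to a dilution series. Viability read by CellTiter-Glo luminescence, normalized to DMSO and empty wells; activity summarized as Z-AUC.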

[23] = measured here: cell count channel max response
[24] = measured here: lipid channel max response

CN1CCCC2(CCN(C(=O)c3ccco3)CC2)C1
inactive: Potency [1] > 20 µM | outcome [2] | outcome [3] | outcome [4] | Potency [5] | activation [6] -1.89% | activity change, negative = inhibition [7] -2.44% | outcome [8]
-24.9%: max response [7, 23]
-25.6%: max response [7, 24]

c1ccc(CN2CCC3(CCNCC3)CC2)cc1
inactive: Potency [9] > 11.4 µM | outcome [2] | Potency [10] | outcome [3] | Potency [11] > 46 µM | outcome [4] | Potency [5] | activity change, negative = inhibition [7] 1.99% | outcome [8]
27.4%: max response [7, 24]
22.2%: max response [7, 23]
active: Potency [12] 5.01 µM

c1ccc(N2CC3(CCNCC3)C2)cc1
20.7%: max response [7, 24]
11.6%: max response [7, 23]
inactive: Potency [9] > 11.4 µM | outcome [2] | Potency [10] | activity change, negative = inhibition [13] -5.86% | outcome [3] | Potency [11] > 46 µM | outcome [4] | Potency [5] | activity change, negative = inhibition [7] 3.32% | outcome [8]

CC(C)CN1CC2(CCN(C(=O)Oc3ccccc3)CC2)C1
1.27%: max response [7, 24]
inactive: Potency [9] > 11.4 µM | outcome [2] | Potency [10] | activity change, negative = inhibition [13] -14.8% | outcome [3] | Potency [11] > 46 µM | outcome [4] | Potency [5] | activation [6] -12.9% | activity change, negative = inhibition [7] 2.95% | outcome [8]
-4.14%: max response [7, 23]

COc1ccccc1CN1CC[C@@]2(CCCN(C(=O)Oc3ccccc3)C2)C1
13.6%: max response [7, 24]
active: Potency [10] 10 µM
2.61%: max response [7, 23]
inactive: outcome [2] | outcome [3] | Potency [11] > 46 µM | outcome [4] | Potency [5] | Potency [14] | activity change, negative = inhibition [7] 7.75% | outcome [8]

O=C(O)C1=CCCN(CCOC(c2ccc(C(F)(F)F)cc2)c2ccc(C(F)(F)F)cc2)C1
active: Potency [16] 2.51 µM
-0.857: Z-AUC ([22]; measured here: PEO1 parental Z-AUC)
-0.457: Z-AUC ([22]; measured here: PEO4 Z-AUC)
inactive: Potency [15] > 46 µM | Potency [5] | Potency [14] | Potency [17] | outcome [18] | outcome [8] | Potency [20] | Potency [21] | Z-AUC [22] -1.16
-6.97%: activity change, negative = inhibition [19]

— PubChem BioAssay (NCATS)
